From PubChem
PNC inhibitor: perinucleolar compartment assembly inhibition; PC3M PTB-GFP, PNC prevalence imaging, 16 h; active compounds read low; activity change (PNC), negative = inhibition, % at 10 µM; actives 3.1% (n = 140,000); AID 2417;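 active = readout at or below -70, meaning at least 70% loss of cells showing the perinucleolar compartment, a nuclear body marking cancer cells; inconclusive = readout between -30 and a set limit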;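 also: plate controls were DMSO wells for no effect and camptothecin positive control wells for full effect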
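PC3M cells stably expressing PTB-GFP, 750–1000 cells/well, treated 16 h at 37 °C with compound (23 nl of library stock), in duplicate. After paraformaldehyde fixation and Hoechst stain, imaged at 20x; PNC prevalence scored by image analysis.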
HTT ATP protect: Huntington cell model cytoprotection by ATP luminescence; PC12 HTT-Q103 induced, cytoprotection, ATP luminescence, 40 h; Potency, µM (series often up to 56.4 µM), for inactives: cytoprotection (ATP increase), hits mostly activators; actives 0.14% (n = 230,000); also: potency is read from the fitted curve at half-maximal effect; % of control where 0% means no effect; nearly all actives have a fitted effect of over 45% in size
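Quantitative HTS on tebufenozide-induced (100 nM) PC12 cells expressing HTTQ103 exon 1–GFP; compounds tested as a concentration series; survival measured via cellular ATP.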
HPGD inh: inhibitors of human 15-hydroxyprostaglandin dehydrogenase (HPGD) | AID 894 | Potency, µM, for inactives: at the highest dose activity change, negative = inhibition, usual class: inhibitors | purified HPGD, NADH fluorescence kinetic, PGE2 substrate | actives 4.3% (n = 150,000) | P15428; active = well fitted inhibition curve with a large enough effect, not every such curve was filed as active; inconclusive = small, poorly fitted or top-dose-only effect, or another doubt; inactive = no such curve, though single readings can be large or run the other way; also: potency is read from the fitted curve at half-maximal effect; % is scaled to controls: 0 for no effect and ±100 for the full control effect
Target sequence (P15428 whole entry, looked up): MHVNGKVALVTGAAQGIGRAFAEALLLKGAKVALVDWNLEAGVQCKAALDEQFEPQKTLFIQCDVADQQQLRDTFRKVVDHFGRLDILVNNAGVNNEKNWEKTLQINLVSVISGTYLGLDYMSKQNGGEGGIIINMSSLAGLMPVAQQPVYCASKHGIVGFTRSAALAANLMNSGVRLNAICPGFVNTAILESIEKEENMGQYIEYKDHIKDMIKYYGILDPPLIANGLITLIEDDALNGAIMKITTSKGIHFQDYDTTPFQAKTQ
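20 nM HPGD preincubated 15 min at room temperature with compound in 50 mM Tris-HCl pH 8, 0.01% Tween 20. Started with 1 mM NAD+ and 30 uM prostaglandin E2; NADH fluorescence (360/450 nm) read 5 times over 30-s intervals, last minus first.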
ALDH1A1 block: ALDH1A1 (human) enzyme inhibition | P00352 | Purified ALDH1A1, NADH fluorescence, propionaldehyde substrate | Potency, µM (titrated, usually from 75.3 µM), without a hit: at the top dose activity, negative = inhibition, actives largely listed as inhibitors | actives 7.3% (n = 220,000); active = well fitted inhibition curve with a large enough effect, not every such curve was filed as active; inconclusive = small, poorly fitted or top-dose-only effect, or another doubt; inactive = no such curve, though single readings can be large or run the other way;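 also: potency is read from the fitted curve at half-maximal effect; plate controls were no enzyme wells and a reference inhibitor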
RGS12 GoLoco inh: RGS12 GoLoco-Gai1 interaction inhibition | actives 0.44% (n = 230,000) | Potency, µM (top dose mostly 61.6 µM), inactives show at the top dose activity, negative = inhibition, actives largely listed as inhibitors | Gai1:RGS12 GoLoco peptide FP, rhodamine, 10 min | P63096; active = well fitted inhibition curve with a large enough effect, not every such curve was filed as active; inactive = no such curve, though single readings can be large or run the other way; also: potency is read from the fitted curve at half-maximal effect; % is scaled to controls: 0 for no effect and ±100 for the full control effect; nearly all actives have a fitted effect of over 30% in size
Target sequence (P63096 whole entry, looked up): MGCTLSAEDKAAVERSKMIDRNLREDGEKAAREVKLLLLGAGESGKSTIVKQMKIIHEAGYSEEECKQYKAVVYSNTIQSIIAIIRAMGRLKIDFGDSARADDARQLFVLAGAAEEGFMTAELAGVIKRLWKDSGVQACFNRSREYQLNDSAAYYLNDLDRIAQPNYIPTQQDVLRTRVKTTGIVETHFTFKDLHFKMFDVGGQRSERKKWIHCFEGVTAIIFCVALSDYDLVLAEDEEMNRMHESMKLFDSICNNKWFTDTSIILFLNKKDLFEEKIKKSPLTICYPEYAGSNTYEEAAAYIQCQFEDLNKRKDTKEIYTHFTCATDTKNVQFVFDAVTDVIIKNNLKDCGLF
HTT aggregate: mutant huntingtin aggregation inhibition. PC12 HttQ103-GFP aggregates, Acumen cytometry, 40 h. Potency, µM (top dose mostly 46.1 µM), inactives show at the top dose activity change, negative = inhibition, most hits filed as inhibitors. actives 1.1% (n = 220,000); also: potency is read from the fitted curve at half-maximal effect; % is scaled to controls: 0 for no effect and ±100 for the full control effect; nearly all actives have a fitted effect of over 60% in size
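Aggregate formation scored by laser-scanning cytometer (488 excitation, 500–530 emission) in lysed PC12 cells expressing Q103-GFP after 100 nM tebufenozide induction; library tested in dose series, with ATPLite reagent added in the multiplex.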
The depositor's hits bear a star; u = inconclusive; x = no result shown; [ ] = dose if it differs, or a comment. Sampled rows, rich in hits. Any-hit rate of the full collection: about 11%. Unless noted, calls follow the shape of the dose curve; as a rule, active = well fitted curve in the direction sought with a large enough effect; inconclusive = small, poorly fitted or top-dose-only effect, or another doubt; inactive = no such curve, though single readings can be large; an effect the other way counts as inactive or inconclusive.

SMILES	PNC inhibitor	HTT ATP protect	HPGD inh	ALDH1A1 block	RGS12 GoLoco inh	HTT aggregate
COC(=O)c1c(C(=O)OC)c2n(c1C)CCC2	15.9	9.1%	-4.9%	7.0%	-20.9%	6.6%
CCN(CC)S(=O)(=O)c1cccc(NC(=O)COC(=O)/C=C/c2ccco2)c1	52.4	-0.7%[10 µM]	-12.6%	25.1µM*	29.0%	-8.0%[9.22 µM]
COc1ccc(C2C(C(C)=O)=C(O)C(=O)N2CCCn2ccnc2)cc1 (stereo not drawn)	64.3	3.3%	-26.5%	1.4%	11.5%	6.9%
O=c1c2ccccc2nc2n1C(CSCc1ccc(Cl)cc1Cl)CS2 (stereo not drawn)	-13.7	-40.5%	-24.6%	-5.5%	-2.9%	8.91µM*
CCc1cccc(C)c1NC(=S)N(CCN(C)C)C(C)c1ccco1 (stereo not drawn)	x	18.3%[10 µM]	x	x	6.6%	-27.0%[9.22 µM]
O=C(O)c1ccc(C(=O)O)c(C(=O)O)c1.[NH-][C@@H]1CCCC[C@@H]1[NH-].[Pt]	x	-8.9%[10 µM]	-7.1%	-8.0%[13.5 µM]	2.3%[14.2 µM]	x
FC(F)(F)c1ccccc1-c1cc(NCc2cccs2)ncn1	x	4.7%	x	-4.6%	11.2%	x
CN1CCN(C(=O)C2=C[C@@H](c3ccccc3)C[C@@H](OCc3ccc(CO)cc3)O2)CC1	x	1.6%[10 µM]	x	12.6µM*	-11.8%	-8.0%[9.22 µM]
NNC(=O)CNC(c1ccccc1)c1cc(Br)ccc1NC(=O)c1ccccc1Br (stereo not drawn)	75.7	-39.8%	-5.0%	u	-5.4%	5.8%
Cc1ccc(S(=O)(=O)N2CCCCC2)cc1NC(=O)c1ccc2c(=O)n3c(nc2c1)CCCCC3	7.6	17.7%[10 µM]	-19.4%	14.1µM*	-4.6%	11.4%
O=c1c(F)cn(C2CCCO2)c(=O)n1Cc1c(Cl)cccc1Cl (stereo not drawn)	-9.1	-13.0%	15.8µM*	-1.2%	8.2%	-4.0%
CCCCCC1OC1C/C=C\C/C=C\C/C=C\CCCC(=O)O (stereo not drawn)	x	-36.4%	-4.9%	-1.5%	5.9%	x
CCCOC(=O)c1c(NC(=O)C2CCCO2)sc(C(=O)OC)c1C (stereo not drawn)	0.0	x	10µM*	2µM*	-14.1%	12.6%
CCCCC(=O)NNC(=S)NC(=O)c1ccc(C)cc1	x	-4.4%[10 µM]	x	25.1µM*	12.0%	-12.3%[9.22 µM]
FC(F)(F)c1cnc2c(-c3ccccc3)n[nH]c2c1	x	-0.4%	x	11.2%	-5.7%	-2.1%
CCCCCCCC/C=C\CCCCCCCCN	x	-8.2%	x	x	x	0.5%
Cc1ccc(CNC(=O)C2COc3ccccc3O2)cc1 (stereo not drawn)	x	-10.8%[10 µM]	x	u	2.4%	-2.5%[9.22 µM]
N#C/C=C1/NC(=O)c2ccccc2S1	23.7	2.8%[10 µM]	2.24µM*	3.3%	5.6%	-9.5%
Cc1ccc(S(=O)(=O)Oc2ccc(N=Nc3ccc(-c4ccc(N=Nc5c(O)ccc6cc(S(=O)(=O)O)cc(S(=O)(=O)O)c56)c(C)c4)cc3C)cc2)cc1	x	-81.5%	-22.4%	u	151.6%	x
NC(=O)N[C@H]1NC(=O)NC1=O	x	5.6%[40.3 µM]	-4.3%	6.9%[20.9 µM]	-4.8%[21.6 µM]	11.0%[20.6 µM]
CCCCCCn1c(SCCC)nc2c1c(=O)[nH]c(=O)n2C	-85.7*	2.5%	x	u	x	22.2%
CC(C(=O)OCC(=O)Nc1ccc2c(c1)OCO2)N1C(=O)c2ccccc2C1=O (stereo not drawn)	35.7	-6.4%	-18.8%	7.08µM*	25.9%	-5.6%
O=C1CN(C(=O)CSc2nc3cc(Cl)ccc3c(=O)n2Cc2ccccc2)c2ccccc2N1	-7.2	-1.1%[10 µM]	-17.0%	7.94µM*	39.8%	-15.6%
Cn1c(=O)c2c(nc(SCCCC#N)n2Cc2ccccc2F)n(C)c1=O	-21.5	3.8%	-7.1%	2.82µM*	-10.5%	-4.5%
CCc1cc(-c2n[nH]c(=S)n2Cc2ccccc2)cs1	51.3	-15.6%	14.1µM*	5.62µM*	6.4%	4.0%
SMILES	PNC inhibitor	HTT ATP protect	HPGD inh	ALDH1A1 block	RGS12 GoLoco inh	HTT aggregate
Cc1ccc(O)c(N=NC2=C(O)CC(C)(C)CC2=O)c1	u	x	-18.5%	6.31µM*	-2.9%	u
COCC(=O)N1CCC2(CCCN(Cc3cc(C(F)(F)F)cc(C(F)(F)F)c3)C2)CC1	x	u	-6.8%	2.8%	8.6%	x
O=C1[C@@H]2[C@H]3[C@H](O)[C@H](O)C/C(=N/OC[C@@H](O)COCc4ccco4)[C@H]3CC[C@H]2C(=O)N1c1ccc(F)cc1F	x	-6.4%[10 µM]	x	4.6%[13.5 µM]	x	x
COc1ccc(S(=O)(=O)NCc2c(-c3ccccc3)noc2C)c(OC)c1	x	2.2%[10 µM]	x	2.51µM*	-8.7%	2.2%[9.22 µM]
CCOC(=O)c1c(NC(=O)c2ccco2)sc2c1CCCCC2	-26.0	-30.5%	u	u	0.2%	-24.2%
O=C(NCc1ccco1)c1ccc(S(=O)(=O)N2CCOCC2)cc1	106.2	-4.2%	15.8µM*	15.8µM*	16.5%	17.8%
Cc1cccc(C(=O)N2CCN(c3ccc([N+](=O)[O-])c(N4CCOCC4)c3)CC2)c1	31.9	-14.4%	-16.1%	5.01µM*	5.6%	-1.3%
Cc1ccccc1Nc1nc(-c2sc(NC(=O)c3cccc(Cl)c3)nc2C)cs1	u	-15.8%	-14.2%	17.8µM*	18.9%	-2.0%
CCN(CC)S(=O)(=O)c1ccc(N2CCCC2)c(NS(=O)(=O)c2ccccc2)c1	6.0	3.5%[10 µM]	-13.2%	0.355µM*	23.5%	1.1%
O=C(COC(=O)c1cccc(C(F)(F)F)c1)NCc1ccccc1	107.1	x	-1.9%	7.7%	2.5%	7.7%
O=S(=O)(NC1c2cccc3cccc(c23)C1Sc1ncccn1)c1ccc(Cl)cc1 (stereo not drawn)	26.7	-84.5%[10 µM]	-11.2%	u	0.9%	u
CN(C)CCN(C)C(=O)c1ccc(-n2c(=O)c(=O)[nH]c3ccccc32)cc1	x	x	-7.9%	-4.8%	x	x
O=c1cc(N2CCNCC2)oc2c(-c3ccccc3)cccc12	x	x	-12.7%	-10.1%	11.0%	x
COc1ccc(-c2csc(-c3cc4ccccc4oc3=N)n2)cc1	-93.2*	30.4%[10 µM]	-19.4%	u	11.8%	-6.6%
COc1cc(CCC(=O)OCC(=O)Nc2ccccc2OC(F)F)cc(OC)c1OC	x	-32.4%	x	4.4%	2.6%	23.5%
C=CCn1c(COc2ccccc2)nnc1SCC(=O)N/N=C/c1ccc(C)cc1	5.9	-3.5%	-3.3%	u	-7.9%	9.0%
O=C(CSc1nnc(-c2cc3ccccc3cc2O)n1Cc1ccco1)N1CCc2ccccc2C1	35.6	-51.1%	-21.3%	35.5µM*	-6.3%	u
CN(C)c1ccc(CN(C(=O)/C=C/c2ccccc2Cl)C2CCS(=O)(=O)C2)cc1 (stereo not drawn)	x	-3.4%[10 µM]	x	x	3.9%	-4.1%[9.22 µM]
C#CCNC(=O)C1=C[C@H](c2ccc(C(F)(F)F)cc2)C[C@H](OCc2ccc(CO)cc2)O1	x	-18.2%[10 µM]	x	28.2µM*	-1.5%	-0.3%[9.22 µM]
COc1cc(/C=C(\C#N)C(=O)NC(C)C)cc(Cl)c1O	x	-0.6%	x	u	8.0%	-3.6%
O=C(CSc1ccc(F)cc1)NC1CCCCC1	x	-42.2%	x	6.3%	3.8%	0.5%
